Measurements published in the supplement of paper PMC7556523.
Values without a mark were called inactive.

system: Sporothrix brasiliensis CBS 133006; assay: growth inhibition relative to untreated control; higher = more growth inhibition (more antifungal activity), active = 80 or more; extreme values may be limits of the assay; conditions: 1 µM; 48 h
Method in brief: (§1)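 Yeast-form cells of the reference isolates (grown 7 days in brain heart infusion broth with 2% glucose at 36°C) were exposed at 1 x 10^5 CFU/ml to library compounds at a final 1 μM for 48 h at 35°C in 5% CO2. Growth was checked by visual inspection under an inverted light microscope and quantified by spectrophotometric readings. The value is percent growth inhibition relative to untreated control. Runs were in quadruplicate.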

Compound	growth inhibition
Cc1cc(O)nc(-n2nc(C)cc2C)n1	4.75%
COc1cc(-c2cc(-c3ccc(S(C)(=O)=O)cc3)cnc2N)ccc1O	17.8%
Brc1cncc(-c2cc(NCCCn3ccnc3)nc(-c3ccccc3)n2)c1	22%
Cc1cc(C(=O)Nc2cnn(Cc3ccc(Cl)cc3Cl)c2)no1	5.75%
Cc1ccc(NC(=O)c2nc[nH]c2C(=O)Nc2nc3ccccc3[nH]2)c(C)c1	17.8%
CCOc1ccccc1NC(C)C(=O)Nc1cc(C(F)(F)F)ccc1N1CCOCC1 (stereo unspecified)	27.8%
Cc1ccccc1CN1CCC(O)(c2ccc(Cl)c(C(F)(F)F)c2)CC1	0%
CC(C)(C)OC(=O)N1CCC(Cn2nc(-c3cnc4ccccc4c3)c3c(N)ncnc32)CC1	21.2%
Nc1ccc(C(=O)Nc2ccc(-c3nc4ccccc4o3)cc2)cc1	5.5%
CNC(=O)C1Cc2c([nH]c3cc(Cl)ccc23)C2(CCN(CCc3ccccc3)CC2)N1 (stereo unspecified)	10.8%
O=C(Nc1cccc(-c2ccc(NCCCN3CCCC3)nc2)c1)c1ccccc1	14.8%
COc1ccc(C2=NCCN2)cc1-c1cn(-c2cccc(C3=NCCN3)c2)nn1	12.8%
COc1ccc(OC)c(NCc2ccc3nc(N)nc(N)c3c2Cl)c1	93.8% (active)
CCC(NC(=O)c1ccccc1NC(=O)c1ccc(C)cc1)C(=O)OC (stereo unspecified)	10%
Brc1c(-c2ccc3c(c2)OCO3)nc2ncccn12	19.5%
CCCCN(CCCC)c1c(C#N)cc(S(=O)(=O)Nc2ccccc2)cc1C#N	9.25%
CNc1nnc(Sc2cnn(-c3ccccc3)c(=O)c2Cl)s1	6%
Cc1noc(C)c1COc1cccc(C(=O)N=c2[nH]cccc2C)c1	0%
CCc1ccc([C@@H]2C[C@H](C(F)(F)F)n3ncc(C(=O)NCc4ccc(OC)cc4)c3N2)cc1	15.5%
N#Cc1nc(-c2ccccc2)oc1S(=O)(=O)c1ccc(Cl)cc1	48.8%
O=C1COCc2ccc(Br)cc2N1Cc1ccc(C(F)(F)F)cc1	0%
COC(=O)c1ccc(F)cc1NS(=O)(=O)c1cccc(-c2cnn(Cc3ccccc3)c2)c1	12%
CNC(=O)C1Cc2ccccc2N1C(=O)Cc1ccc(F)cc1 (stereo unspecified)	32.2%

system: Sporothrix schenckii ATCC 32286; assay: as above; conditions: 1 µM; 48 h
Method in brief: as §1

Compound	growth inhibition
COc1ccc2nc(C)cc(OCC(=O)Nc3ccccc3OC)c2c1	0.75%
CC1=Nc2ccc(Cl)cc2C(c2ccccc2)N1CCNC(=O)CN(C)C (stereo unspecified)	0%
FC(F)(F)c1cnc(Sc2nnc(-c3ccncc3)o2)c(Cl)c1	0%
COC(=O)c1c(NC(=O)c2cc3ccccc3oc2=O)sc2c1CCN(Cc1ccccc1)C2	15%
Clc1ccc(CCNc2cc(-c3ccccc3)nc3ncnn23)cc1	18.2%
CCc1nc2ccccc2n1CC(O)COc1cc(C)ccc1Cl (stereo unspecified)	11%
CCC(Sc1nc2ccccc2o1)C(=O)Nc1nnc(C)s1 (stereo unspecified)	3.25%
O=C(OCc1ccccc1)N1CCC(c2cc(-c3ccncc3)c(-c3ccc(F)cc3)[nH]2)CC1	13.2%
CO[C@H]1/C=C\O[C@@]2(C)Oc3c(C)c(O)c4c(O)c(/c(=C/NN5CCN(C)CC5)c(O)c4c3C2=O)=N\C(=O)/C(C)=C\C=C/[C@H](C)[C@H](O)[C@@H](C)[C@@H](O)[C@@H](C)[C@H](OC(C)=O)[C@@H]1C	11.2%
c1cncc(NCc2ccc(-c3cc4ccncc4cc3OC3CCNCC3)s2)c1	3%
CCCn1c(NC(=O)c2ccc3ccccc3n2)nc2ccccc21	0%
CCN(CC)C(=O)N1CCN(C)CC1	1%
COc1cccc(OCC(=O)c2ccc(Br)cc2)c1	22%
Cc1nnc(NC(=O)c2cn(-c3ccccc3)nc2-c2ccccc2C)o1	22.8%
Clc1ccc(Cl)c(CO[C@H]2CCCC[C@@H]2n2ccnc2)c1	5.5%
Cc1cc(O)nc(-n2nc(C)cc2C)n1	11.8%
COc1cc(-c2cc(-c3ccc(S(C)(=O)=O)cc3)cnc2N)ccc1O	19.8%
Brc1cncc(-c2cc(NCCCn3ccnc3)nc(-c3ccccc3)n2)c1	3.5%
Cc1cc(C(=O)Nc2cnn(Cc3ccc(Cl)cc3Cl)c2)no1	12%

Compound	growth inhibition
Cc1ccc(NC(=O)c2nc[nH]c2C(=O)Nc2nc3ccccc3[nH]2)c(C)c1	1.25%
CCOc1ccccc1NC(C)C(=O)Nc1cc(C(F)(F)F)ccc1N1CCOCC1 (stereo unspecified)	0%
Cc1ccccc1CN1CCC(O)(c2ccc(Cl)c(C(F)(F)F)c2)CC1	0%
CC(C)(C)OC(=O)N1CCC(Cn2nc(-c3cnc4ccccc4c3)c3c(N)ncnc32)CC1	4.5%
Nc1ccc(C(=O)Nc2ccc(-c3nc4ccccc4o3)cc2)cc1	0%
CNC(=O)C1Cc2c([nH]c3cc(Cl)ccc23)C2(CCN(CCc3ccccc3)CC2)N1 (stereo unspecified)	0%
O=C(Nc1cccc(-c2ccc(NCCCN3CCCC3)nc2)c1)c1ccccc1	6%
COc1ccc(C2=NCCN2)cc1-c1cn(-c2cccc(C3=NCCN3)c2)nn1	3%
COc1ccc(OC)c(NCc2ccc3nc(N)nc(N)c3c2Cl)c1	89.2% (active)
CCC(NC(=O)c1ccccc1NC(=O)c1ccc(C)cc1)C(=O)OC (stereo unspecified)	5.75%
Brc1c(-c2ccc3c(c2)OCO3)nc2ncccn12	27.8%
CCCCN(CCCC)c1c(C#N)cc(S(=O)(=O)Nc2ccccc2)cc1C#N	23.8%
CNc1nnc(Sc2cnn(-c3ccccc3)c(=O)c2Cl)s1	0%
Cc1noc(C)c1COc1cccc(C(=O)N=c2[nH]cccc2C)c1	8.25%
CCc1ccc([C@@H]2C[C@H](C(F)(F)F)n3ncc(C(=O)NCc4ccc(OC)cc4)c3N2)cc1	12.2%
N#Cc1nc(-c2ccccc2)oc1S(=O)(=O)c1ccc(Cl)cc1	6.25%
O=C1COCc2ccc(Br)cc2N1Cc1ccc(C(F)(F)F)cc1	2.75%
COC(=O)c1ccc(F)cc1NS(=O)(=O)c1cccc(-c2cnn(Cc3ccccc3)c2)c1	20.2%
CNC(=O)C1Cc2ccccc2N1C(=O)Cc1ccc(F)cc1 (stereo unspecified)	3.25%
